# The list is not random: actives were taken first. Their share in the collection is about 2%.
# aSyn rescue – inhibitors of alpha-synuclein toxicity in yeast | Yeast expressing alpha-synuclein, growth rescue, BacTiter-Glo, 24 h | Potency, µM (highest dose often 46.1 µM), without a hit: top-dose growth rescue (activation), actives largely listed as activators | 0.14% of 370,000 active; note: % of control where 0% means no effect; nearly all actives have a fitted effect of over 65% in size
#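 Rescue of yeast growth: cells expressing toxic alpha-synuclein, induced in galactose at OD600 0.02, incubated with compound 24 h at 30 C. ATP luminescence quantified growth; inhibitors of toxicity appear as activators.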
# Rango release inh – inhibitors of RanGTP-induced Rango-importin beta complex dissociation | 0.071% of 340,000 active | Biochemical FRET Rango-importin beta, RanGTP-induced dissociation | Potency, µM (doses to about 46.1 µM), for the others: at the highest dose activity change, negative = inhibition; calls by dose curve; note: % of control where 0% means no effect; nearly all actives have a fitted effect of over 45% in size
#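 Compounds preincubate 5 min with complex of recombinant Rango and importin beta in PBS with 1 mM DTT. Ran (0.6 uM) loaded with 2 mM GTP plus 0.2 uM RCC1 starts dissociation; FRET is recorded 45 min later.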
# TDP43 rescue – rescues yeast growth from TDP-43 toxicity. TDP-43 expressing yeast growth rescue, BacTiter-Glo, 24 h. Potency, µM (highest dose often 46.1 µM), for the others: top-dose growth rescue (activation), usual class: activators. 1.8% of 410,000 active; note: % of control where 0% means no effect; nearly all actives have a fitted effect of over 50% in size
#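 Luminescence from BacTiter-Glo reports growth of TDP-43-expressing yeast after 24 hr at 30 deg C with compound. Cells were raffinose-pregrown to mid-log, then seeded in galactose medium at OD600=0.02.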
# Abeta rescue – compounds reversing amyloid beta toxicity in yeast; AID 1347071; yeast expressing A-beta42, growth rescue, OD600, 48 h; response scale: 0% DMSO, 100% iron-clioquinol control; Potency, µM (highest dose often 46.1 µM), usual class: activators; 0.063% of 410,000 active; note: nearly all actives have a fitted effect of over 55% in size
#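 Growth rescue measured by 600 nm absorbance after 48 h yeast culture at 30 C with compound. Values normalized between DMSO and an equimolar ferric chloride plus clioquinol control.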
# Rango complex inh – Rango-importin beta binding inhibition; Rango CFP/YFP FRET sensor + importin beta, 45 min; Potency, µM (series often up to 92.2 µM), for the others: at the top dose inhibition of complex formation; 0.031% of 340,000 active; AID 540263; calls by dose curve;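 note: 0% = DMSO wells and 100% = buffer wells lacking importin beta; nearly all actives have a fitted effect of over 15% in size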
# Target sequence (Q14974 whole entry, looked up): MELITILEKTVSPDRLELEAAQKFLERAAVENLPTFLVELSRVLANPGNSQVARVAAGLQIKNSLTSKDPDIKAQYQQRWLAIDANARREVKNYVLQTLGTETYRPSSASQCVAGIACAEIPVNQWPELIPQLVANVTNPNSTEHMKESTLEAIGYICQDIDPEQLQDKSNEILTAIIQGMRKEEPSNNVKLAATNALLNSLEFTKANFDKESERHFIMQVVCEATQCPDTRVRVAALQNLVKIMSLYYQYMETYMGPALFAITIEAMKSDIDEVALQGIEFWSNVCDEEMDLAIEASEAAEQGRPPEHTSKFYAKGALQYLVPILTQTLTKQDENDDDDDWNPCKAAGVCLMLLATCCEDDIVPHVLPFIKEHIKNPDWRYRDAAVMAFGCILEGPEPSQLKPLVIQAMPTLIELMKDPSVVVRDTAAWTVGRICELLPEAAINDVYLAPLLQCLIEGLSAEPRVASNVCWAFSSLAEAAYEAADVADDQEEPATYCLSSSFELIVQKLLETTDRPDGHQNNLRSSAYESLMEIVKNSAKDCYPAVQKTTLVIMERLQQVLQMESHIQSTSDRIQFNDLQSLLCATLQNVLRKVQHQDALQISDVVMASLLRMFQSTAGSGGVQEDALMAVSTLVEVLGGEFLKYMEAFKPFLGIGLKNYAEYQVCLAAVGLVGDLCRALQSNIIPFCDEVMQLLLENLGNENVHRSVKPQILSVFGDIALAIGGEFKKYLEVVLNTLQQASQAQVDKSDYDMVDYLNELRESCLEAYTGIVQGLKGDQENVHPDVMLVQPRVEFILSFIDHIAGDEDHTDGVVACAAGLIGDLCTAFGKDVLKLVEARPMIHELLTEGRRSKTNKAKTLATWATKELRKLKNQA
#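 FRET biosensor (snurportin 1 IBB flanked by EYFP and cerulean), 50 nM, with compound 5 min, then 0.125 microM importin beta in PBS, 1 mM DTT, 0.02% Tween-20, 0.1% BSA. CFP/YFP ratio read after 45 min at room temperature; pre-read flags interference.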
# S-ASM inh – inhibitors of human secretory acid sphingomyelinase | 0.006% of 340,000 active | Potency, µM (series often up to 57.5 µM), for inactives: top-dose activity change, negative = inhibition, actives largely listed as inhibitors | P17405 | placental ASM, HMU-PC fluorogenic substrate, 60 min | AID 504937
#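 Steps: dispense placental human ASM, pin compound, wait 10 min at room temperature, add HMU-PC0 substrate at 9 uM final, incubate 60 min at 37 °C, add stop solution raising pH to 10, read fluorescence.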
# Active calls of the source: *; i = inactive; ? = inconclusive; nt = no result given; [ ] = dose if it differs, or a comment. Unless noted, calls come from the whole dose curve; as a rule, active = well fitted curve in the direction sought with a large enough effect; inconclusive = small, poorly fitted or top-dose-only effect, or another doubt; inactive = no such curve, though single readings can be large; an effect the other way counts as inactive or inconclusive. Potency is the fitted concentration of half-maximal effect.
SMILES,aSyn rescue,Rango release inh,TDP43 rescue,Abeta rescue,Rango complex inh,S-ASM inh
S=C(NCC1(c2ccccc2)CCCC1)Nc1ccccc1,8%,24%,?,5µM*,0%,-1%
CSc1nn(Cc2ccc(Br)cc2)c(N(C(C)=O)C(C)=O)c1S(=O)(=O)c1ccccc1,nt,nt,35µM*,i,nt,nt
COC(=O)C1=C(C)N(Cc2ccccc2)C(=S)N[C@H]1c1ccccc1,21%,11%,13µM*,i,0%,4%
Cc1ccc(NS(=O)(=O)c2ccc3[nH]c4c(c3c2)CCCC4)cc1N(C)C,nt,nt,17%,i,nt,nt
CCc1cc(=O)oc2c3c(c(Cl)cc12)OCN(Cc1cccc(OC)c1)C3,nt,nt,1%,i,nt,nt
CCCCc1ccc(NC(=O)C(C)CC)cc1 (stereo not given),-13%,-15%,11µM*,i,1%,-3%
O=C(COc1ccc(Cl)cc1)NNC(=O)c1ccccn1,?,0%,14µM*,?,-1%,0%
O=C(COC(=O)c1cccc(Br)c1)NCCc1ccc(F)cc1,3%,6%,13µM*,?,0%,-6%
CCOC(=O)c1cnc2ccc(OCC)cc2c1N1CCN(c2ccccc2OC)CC1,8%,-3%,35µM*,i,0%,-17%
Cc1ccc(-c2cc(C(F)F)nc(S(C)(=O)=O)n2)cc1,-11%,-3%,11µM*,i,0%,-4%
O=C(CCSc1ccccc1Cl)Nc1cccc([N+](=O)[O-])c1,2%,1%,18µM*,i,-2%,-8%
COc1ccc(OC)c(NC(=O)N2c3ccccc3Sc3ccccc32)c1,nt,nt,-1%[9.22 µM],i,nt,nt
COc1cccc(CNc2nc3cc(-c4ccc(C)cc4)sc3c(=O)n2C)c1OC,?,nt,25µM*,i,nt,nt
Cc1ccc(C(C)NC(=S)NCc2ccc(F)cc2)cc1C (stereo not given),9%,0%,30%,14µM*,7%,0%
COc1cccc(C(=O)c2cn(CC(=O)NCCc3ccccc3)c3nc(C)ccc3c2=O)c1,nt,nt,11%,i,nt,nt
CC(C)CCn1c(CN2CCN(c3cccc(Cl)c3)CC2)nc2c1c(=O)n(C)c(=O)n2C,4%,-4%,16µM*,i,0%,-24%
COc1cccc(C(=O)OCC(=O)NCCNC(=O)COC(=O)c2cccc(OC)c2OC)c1OC,9%,1%,4%,i,-2%,2%
Cc1cc(-c2c(C)[nH]n(-c3ccc(Cl)cc3)c2=O)n[nH]1,?,6%,22µM*,i,0%,0%
CC(Nc1cc(N2CCNCC2)ccc1[N+](=O)[O-])c1ccccc1 (stereo not given),8%,12%,5%,i,0%,-25%
O=C1Cc2ccccc2C(=O)N1Cc1cccc(Cl)c1,0%,9%,13µM*,i,2%,51%
C#Cc1ccc(NC(=O)C2(C)CCN2C(=O)C/C=C/c2ccccc2)cc1 (stereo not given),20%,nt,25µM*,i,nt,nt
CCCCc1nn2c(=O)cc(COC(=O)C3CCCCC3)nc2s1,nt,nt,24%,i,nt,nt
O=C(COCc1cc(-c2ccc3c(c2)OCO3)on1)NCc1ccccc1Cl,nt,nt,28µM*,i,nt,nt
COc1ccc(-c2ccc(C(=O)Nc3cccc(F)c3)c3occc23)c(C)c1,-17%,nt,26%,i,nt,nt
Cc1cccc(N2CCN(C(=O)CN3C(=O)COc4ccc(S(=O)(=O)N5CCC(C)CC5)cc43)CC2C)c1 (stereo not given),6%,nt,6%,i,nt,nt
O=C(NCc1c(O)ccc2ccccc12)c1ccccc1,7%,11%,20µM*,?,-2%,-4%
COc1cccc(CNC(=O)C2Cc3cc(S(=O)(=O)N4CCCCCC4)ccc3N2C(C)=O)c1 (stereo not given),nt,nt,2%,i,nt,nt

# Assay outcomes deposited in PubChem by National Center for Advancing Translational Sciences (NCATS).
